{
  "source": "ChEMBL document CHEMBL2218924",
  "about": "“A broad activity screen in support of a chemogenomic map for kinase signalling research and drug discovery” (Biochem J, 2013)",
  "data": [
    {"biological_target": "T1, Testis-specific serine/threonine-protein kinase 1 (Homo sapiens) (UniProt Q9BXA7)", "T1 sequence (whole entry)": "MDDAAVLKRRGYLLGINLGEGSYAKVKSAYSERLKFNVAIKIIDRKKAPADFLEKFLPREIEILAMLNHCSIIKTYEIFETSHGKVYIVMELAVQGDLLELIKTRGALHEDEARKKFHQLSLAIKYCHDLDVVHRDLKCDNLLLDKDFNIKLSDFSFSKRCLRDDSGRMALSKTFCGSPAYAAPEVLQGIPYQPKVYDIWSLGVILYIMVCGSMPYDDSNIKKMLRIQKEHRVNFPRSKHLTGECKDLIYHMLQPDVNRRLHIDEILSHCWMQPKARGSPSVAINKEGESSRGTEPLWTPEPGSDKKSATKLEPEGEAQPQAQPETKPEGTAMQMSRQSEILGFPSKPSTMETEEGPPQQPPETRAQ", "settings": "at 1 µM", "units": {"residual activity": "%"}, "values": [
      {"smiles": "Nc1nc(Nc2ccc(S(N)(=O)=O)cc2)nn1C(=S)Nc1c(F)cccc1F", "residual activity": 16},
      {"smiles": "NC(=O)c1ccc2[nH]c(-c3ccc(Oc4ccc(Cl)cc4)cc3)nc2c1", "residual activity": 101},
      {"smiles": "CC(=O)c1ccc(N2CCOCC2)cc1O", "residual activity": 98},
      {"smiles": "CO[C@H]1[C@@H](OC)C[C@H](C)[C@@H](OC)C2=CC(=O)C=C(NC(=O)/C(C)=C/C=C/[C@H](OC)[C@@H](OC(N)=O)/C(C)=C/[C@@H]1C)C2=O", "residual activity": 100},
      {"smiles": "N#CC(C#N)=C(N)/C(C#N)=C/c1ccc(O)cc1", "residual activity": 98},
      {"smiles": "O=C1Nc2cc(Br)ccc2/C1=C1/Nc2ccccc2/C1=N\\O", "residual activity": 86},
      {"smiles": "COc1cc2ncnc(Nc3ccc(NC(=O)c4ccccc4)cc3)c2cc1OC", "residual activity": 109},
      {"smiles": "COc1cc2ncnc(Nc3ccc(Oc4ccccc4)cc3)c2cc1OC", "residual activity": 95},
      {"smiles": "CN(C)c1ccc(/C=C2\\C(=O)Nc3ccccc32)cc1", "residual activity": 104},
      {"smiles": "O=C1Nc2ccccc2/C1=C1/Nc2ccccc2/C1=N\\OCCC(O)CO", "note": "(configuration not stated)", "residual activity": 75},
      {"smiles": "Oc1ccc(-c2nc(-c3ccc(F)cc3)c(-c3ccncc3)[nH]2)cc1", "residual activity": 112},
      {"smiles": "COc1ccc(C(=O)Nc2sc3c(c2C(N)=O)CCCC3)cc1OC", "residual activity": 94},
      {"smiles": "N#CCCc1ccc2c(c1)-c1[nH]c3ccc([N+](=O)[O-])cc3c1CC(=O)N2", "residual activity": 39},
      {"smiles": "CCN(CC)C(=O)c1ccc(Nc2nc(OCC3CCCCC3)c3nc[nH]c3n2)cc1", "residual activity": 14},
      {"smiles": "C[C@@H](N)[C@H]1CC[C@H](C(=O)Nc2ccncc2)CC1", "residual activity": 97},
      {"smiles": "N#C/C(=C(\\N)Sc1ccc(N)cc1)c1ccccc1C(F)(F)F", "residual activity": 99},
      {"smiles": "c1ccc2c(-c3ccncc3)c[nH]c2c1", "residual activity": 94}
    ]}
  ]
}
